CYP2C19 inh: blocks human cytochrome P450 2C19. inhibition, % at 5 µM. AID 778. CYP2C19 Supersomes, luciferin-H EGE luminescence, 30 min. P33261. actives 21% (n = 96,000);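 active = CYP2C19 inhibition above a set limit at 5 µM in the primary screen, cut at about 50% in these data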;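 also: plate controls were negative control wells for no effect and 2.5 mM tranylcypromine positive control for full effect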
Target sequence (P33261 whole entry, looked up): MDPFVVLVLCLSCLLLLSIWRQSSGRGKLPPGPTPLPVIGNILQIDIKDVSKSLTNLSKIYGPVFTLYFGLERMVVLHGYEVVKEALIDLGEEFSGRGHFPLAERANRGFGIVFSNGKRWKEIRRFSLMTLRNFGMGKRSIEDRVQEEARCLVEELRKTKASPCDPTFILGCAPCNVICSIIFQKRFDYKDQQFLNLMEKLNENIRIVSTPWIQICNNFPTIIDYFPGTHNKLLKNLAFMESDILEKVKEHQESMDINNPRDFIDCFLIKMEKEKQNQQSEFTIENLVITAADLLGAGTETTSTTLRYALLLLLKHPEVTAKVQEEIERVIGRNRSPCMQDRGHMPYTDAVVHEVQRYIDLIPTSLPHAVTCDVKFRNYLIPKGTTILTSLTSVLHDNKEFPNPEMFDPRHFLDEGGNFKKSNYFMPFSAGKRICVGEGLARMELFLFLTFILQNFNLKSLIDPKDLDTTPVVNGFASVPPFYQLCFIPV
CYP2C19 act: activators of human cytochrome P450 2C19. recombinant CYP2C19, luciferin-H EGE luminescence; stronger effect = higher value; 0 = fully inhibited enzyme, 1 = untreated enzyme. 96,000 tested, under 10 active. P33261. activation factor at 5 µM;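 active = activation factor of at least 2 at 5 µM in the primary screen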;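 also: 0 = wells with 2.5 mM tranylcypromine and 1 = vehicle-only wells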
E-sel TNF inh: blocks E-selectin expression induced by TNF alpha; actives 0.71% (n = 120,000); inhibition, % at 2 µM; HUVEC TNFa-induced E-selectin immunofluorescence, high content;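 active = inhibition above the batch mean plus 3 SD, and confirmed as a hit on visual image review, cut at about 43% in these data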;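 also: 0% = TNF-stimulated DMSO wells and 100% = unstimulated control wells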
CYP2C9 inhib: blocks human cytochrome P450 2C9; CYP2C9 Supersomes, luciferin-H conversion, luminescence; inhibition, % at 5 µM; actives 20% (n = 96,000); AID 777;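 active = blocking of liver enzyme CYP2C9 beyond about 50% at 5 µM, limit read from the data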
CYP2C9 activ: increases human cytochrome P450 2C9 activity; recombinant CYP2C9, luciferin-H conversion, luminescence; stronger effect = higher value; factor 1 = untreated enzyme, 0 = blocked; activation factor at 5 µM; actives 1.4% (n = 96,000); AID 1024;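 active = activation factor of 2 or more for CYP2C9 at a 5 µM dose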;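 also: 0 = sulfaphenazole-blocked wells and 1 = vehicle-only wells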
F-actin modifier: modifiers of cytoskeleton assembly. HUVEC TNFa F-actin phalloidin imaging, high content. inhibition, % at 2 µM. actives 0.18% (n = 91,000). AID 836;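 active = inhibition above the batch mean plus 3 SD and confirmed as a hit by visual image inspection, cut at about 30% in these data, passing the limit was not always enough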
An asterisk follows results filed as active; x = no result shown. Hits are enriched below; roughly 22% of the tested compounds scored in any of these assays.

SMILES	CYP2C19 inh	CYP2C19 act	E-sel TNF inh	CYP2C9 inhib	CYP2C9 activ	F-actin modifier
N#Cc1ccc(NC(=O)Nc2ccc(Cl)cc2)cc1	16	0.8	-83	7	0.9	x
CCOC(=O)c1c(-c2ccc(C)o2)csc1NC(=O)CSc1ncn[nH]1	61*	0.4	7	85*	0.1	7
COc1ccc(CN2C(=O)NC(C)(c3ccc(C)cc3)C2=O)cc1F (stereo not drawn)	x	x	-8	x	x	x
Nc1nc2c(s1)CCc1c-2cnn1-c1ccccc1	53*	0.5	-8	29	0.7	-23
Cc1ccc(SCCC(=O)NC(C)(C)C)cc1	x	x	-7	x	x	-3
O=C(NCCCn1ccnc1)C1c2ccccc2Oc2ccccc21	100*	0	9	98*	0	23
O=C(c1cn(-c2ccccc2)nc1-c1ccc(Cl)s1)N1CCOCC1	12	0.9	13	2	1	0
O=C(Nc1ccc(Oc2cccnc2)cc1)c1ccccc1F	93*	0.1	8	97*	0	-2
Cc1cccc(NC(=O)c2cnn(C)c2)c1C	x	x	11	x	x	x
Cc1ccc(-n2c(C)cc(C3N=C(N)Nc4nc5ccccc5n43)c2C)c(C)c1 (stereo not drawn)	61*	0.4	x	77*	0.2	-11
O=P(OC1CCCCC1)(OC1CCCCC1)C(O)c1ccccc1 (stereo not drawn)	65*	0.4	19	55*	0.4	6
O=C(NC(=S)NCc1ccccc1)c1ccccc1F	29	0.7	-34	26	0.7	-1
CC(C)CC1N=C2c3ccccc3N=C(SCc3cc(=O)n4ccccc4n3)N2C1=O (stereo not drawn)	x	x	-9	x	x	3
Cc1cccc(OCCn2nc(C(=O)O)c3ccccc3c2=O)c1	72*	0.3	-20	68*	0.3	-8
CCOc1nc(NC(=O)NS(=O)(=O)c2ccccc2F)nc(-c2ccccc2)n1	x	x	1	x	x	x
Cc1cccc(-n2ncc3c(NCCCn4ccnc4)ncnc32)c1	90*	0.1	x	91*	0.1	1
Cc1cccc(C(=O)N2c3ccccc3C(=O)OC2c2ccc3c(c2)OCO3)c1 (stereo not drawn)	27	0.7	-22	58*	0.4	-8
CCCCN(C)C/C(O)=C(\C#N)c1nc(-c2ccccc2)cs1	17	0.8	10	-3	1	-3
COc1cccc(/C=C(/C(=O)OCC(=O)NC2CCCC(C)C2C)c2ccccc2)c1 (stereo not drawn)	x	x	-20	x	x	x
CC1(C)CC(=O)C(C=NC2CC(C)(C)NC(C)(C)C2)=C(O)C1	11	0.9	-24	10	0.9	23
CCn1cnc2sc(C(=O)N(Cc3ccc(N(C)C)cc3)Cc3ccco3)c(C)c2c1=O	88*	0.1	-18	98*	0	x
CCOC(=O)C1=C(C)NC2=C(C(=O)C(C(=O)OCC)C(c3ccccc3OC)C2)C1c1ccccn1 (stereo not drawn)	20	0.8	1	49	0.5	-21
COc1ccc(C(=O)CN2C(=O)NC3(CCCCC3)C2=O)cc1OC	x	x	-10	x	x	x
O=C(CS(=O)(=O)Cc1ccccc1)N1CCc2ccccc2C1	43	0.6	-14	-5	1.1	4
CCOCc1cnc(C)nc1NCC(=O)c1c(C)n(C)c2ccc(OC)cc12	1	1	-16	2	1	0
SMILES	CYP2C19 inh	CYP2C19 act	E-sel TNF inh	CYP2C9 inhib	CYP2C9 activ	F-actin modifier
CC(NS(C)(=O)=O)C(c1cccs1)N1CCN(C)CC1 (stereo not drawn)	-2	1	x	-4	1	2
CCOC(=O)N1CCC(Nc2cccc(SC)c2)CC1	40	0.6	-21	24	0.8	x
COc1cccc(NC(=O)C(NCC(C)(C)CN(C)C)c2ccccc2)c1 (stereo not drawn)	6	0.9	-7	2	1	7
CCOCCn1c(SCc2ccc(F)cc2)nc2c1c(=O)[nH]c(=O)n2C	3	1	2	-2	1	14
CCCCC(=O)N1CCCC(c2nc3c(nnn3Cc3cc(C)ccc3C)c(=O)[nH]2)C1 (stereo not drawn)	67*	0.3	6	87*	0.1	3
COc1ccnc(Nc2ccc(C)c(C)c2)c1C#N	-14	1.1	2	0	1	19
N=C1c2ccccc2CN1NC(=O)c1cccc(S(=O)(=O)N2CCCC2)c1	x	x	19	x	x	x
O=C(CSCc1ccc(Cl)cc1)NCc1ccc2c(c1)OCO2	32	0.7	7	100*	0	-3
O=C(CCCCN1CCCCC1)c1ccc2c(c1)Cc1ccccc1-2	x	x	15	x	x	x
CC1CC(C)CN(C(=O)COc2ccc(-c3nnco3)cc2)C1 (stereo not drawn)	50*	0.5	x	24	0.8	-17
COc1cccc(CN(C(=O)Cc2c[nH]c3ccccc23)C(C(=O)NC2CCCCC2)c2cccs2)c1 (stereo not drawn)	94*	0.1	-55	98*	0	30
CCc1ccc(CNCCSc2nnnn2C)cc1	70*	0.3	2	7	0.9	-1

Compound activity as filed in PubChem.
